High-throughput results: PubChem BioAssay, National Center for Advancing Translational Sciences (NCATS)
The list is not random: actives were taken first. Their share in the collection is about 17%.
HT1080NT lethal – kills 2HG-producing HT-1080-NT fibrosarcoma cells | Potency, µM (series often up to 46.1 µM), inactives show at the highest dose activity, negative = less viability, most hits filed as cytotoxic | AID 686970 | actives 1.6% (n = 360,000) | HT-1080-NT fibrosarcoma viability, CellTiter-Glo ATP luminescence, 48 h;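 further: NT is the 2HG producing partner of a matched IDH1 knockdown line; 0% = DMSO-treated cells and -100% = media-only wells without cells; nearly all actives have a fitted effect of over 55% in size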
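Viability by CellTiter-Glo luminescence after 48 h compound exposure at 37C of HT-1080-NT cells (750/well, RPMI, 5% FBS). % activity scaled between DMSO wells and medium-only wells, then curve-fitted and categorized by curve class.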
TGFb SMAD3 inh – blocks TGF-b signaling | HepG2 CAGA-GFP TGF-b/SMAD3 reporter, GFP fluorescence, 18 h; TGF-beta stimulated, 500 pg/mL final | Potency, µM (doses to about 46.1 µM), inactives show top-dose activity, negative = inhibition, most hits filed as inhibitors | actives 1.2% (n = 410,000) | AID 588855; further: on the % scale 0 is the no-effect control and ±100 the full control effect; nearly all actives have a fitted effect of over 65% in size
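Per well, imaged GFP fluorescence of HEPG2 CAGA-GFP cells gives the signal; cells get compound, then TGF-beta (500 pg/mL final), 18 h at 37 degrees C; %Activity versus -TGF-beta and +DMSO controls.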
DT40 TDP1 no CPT – qHTS for Inhibitors of human tyrosyl-DNA phosphodiesterase 1 (TDP1): qHTS in cells in absence of CPT. DT40 Tdp1-/- hTDP1 cells, no CPT, ATP luminescence, 48 h. Potency, µM (highest dose often 46.2 µM), without a hit: at the highest dose activity change, negative = growth inhibition, hits mostly inhibitors. actives 15% (n = 420,000); further: on the % scale 0 is the no-effect control and ±100 the full control effect; nearly all actives have a fitted effect of over 55% in size
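Luminescent ATP content (CellTiter-Glo) served as the growth readout. Knockout chicken DT40 cells expressing human TDP1 were exposed to compounds without camptothecin for a minimum 48 hr at 37 °C.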
HT1080 IDH1KD tx – toxicity to HT-1080 IDH1 knockdown cells (counter line) | AID 686971 | HT-1080 IDH1 knockdown viability, ATP luminescence, 48 h | Potency, µM (doses to about 46.1 µM), for inactives: at the top dose activity, negative = toxicity, actives largely listed as cytotoxic | actives 2% (n = 360,000);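 further: 0% = DMSO wells and -100% = cell-free medium wells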
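After a 2 h attachment period, IDH1KD HT-1080 cells took pin-transferred compound for 48 h at 37 °C; ATP-based luminescence after 10 min room-temperature reagent incubation reported viability.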
TDP1 cell CPT – growth inhibition of DT40 Tdp1-/-;hTDP1 cells with camptothecin (screen for TDP1 inhibitors); Potency, µM (top dose mostly 46.2 µM), for the others: top-dose activity change, negative = growth inhibition, usual class: inhibitors; chicken DT40 Tdp1-/-;hTDP1 cells + 20 nM CPT, ATP luminescence, 48 h; actives 12% (n = 420,000); AID 686979; further: on the % scale 0 is the no-effect control and ±100 the full control effect; nearly all actives have a fitted effect of over 55% in size
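Cell growth measured by CellTiter-Glo luminescence after a minimum 48 h, 37 C compound exposure with 20 nM CPT in Tdp1-knockout DT40 cells stably expressing hTDP1, seeded 400/well; qHTS titration format.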
HepG2 viability – kills HepG2 cells in TGF-b inhibitor counter-screen | Potency, µM (doses to about 46.1 µM), inactives show top-dose activity change, negative = cytotoxicity, most hits filed as cytotoxic | actives 0.76% (n = 410,000) | HepG2 CAGA-GFP viability, ATP luminescence, 18 h | AID 588856
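CellTiter-Glo luminescence gave cytotoxicity after 18 hours at 37 degrees C. The cells were HepG2 CAGA-GFP in 1% FBS DMEM, stimulated with 500 pg/mL TGF-beta after compound addition. %Activity was normalised to no-cell wells (complete cell-killing) and DMSO (no toxicity), and curves were fitted and classified.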
The depositor's hits bear a star; [ ] = remark or other dose. The call rests on the fitted dose curve; in most records, active means well fitted curve in the direction sought with a large enough effect; inconclusive means small, poorly fitted or top-dose-only effect, or another doubt; inactive means no such curve, though single readings can be large; an effect the other way counts as inactive or inconclusive. Potency means the concentration at half of the fitted maximal effect.

How did Cc1cc(C)cc(NC(=O)Cn2nnc(C(=O)NCc3cccs3)c2N)c1 do in these assays?
HT1080NT lethal: inconclusive; TGFb SMAD3 inh: inconclusive; DT40 TDP1 no CPT: 5%; HT1080 IDH1KD tx: inconclusive; TDP1 cell CPT: -21%; HepG2 viability: -2%

How did OC1(c2cccnc2)CCN(Cc2ccc3c(c2)CN(Cc2ccc(Cl)cc2)CCO3)CC1 do in these assays?
DT40 TDP1 no CPT: -23%; TDP1 cell CPT: -14%[9.04 µM]

What do the screens show for `O=C(COC(=O)CCNS(=O)(=O)c1ccccc1)NNC(=O)c1ccccc1`?
HT1080NT lethal: 4%; TGFb SMAD3 inh: 6%; DT40 TDP1 no CPT: -7%; HT1080 IDH1KD tx: 5%; TDP1 cell CPT: 0%; HepG2 viability: 8%

What do the screens show for `Cc1cccc(NS(=O)(=O)c2ccc(C(=O)N3CCCC3)cc2)c1C`?
HT1080NT lethal: -10%; TGFb SMAD3 inh: -5%; DT40 TDP1 no CPT: 15µM*; HT1080 IDH1KD tx: -5%; TDP1 cell CPT: -17%; HepG2 viability: -7%

What do the screens show for `O=C(c1ccc(COc2ccc(Cl)cc2)o1)N1CCN(Cc2ccc3c(c2)OCO3)CC1`?
HT1080NT lethal: -27%; TGFb SMAD3 inh: -9%; DT40 TDP1 no CPT: 11µM*; HT1080 IDH1KD tx: -22%; TDP1 cell CPT: inconclusive; HepG2 viability: 2%

Results for CCc1c(C)sc(NC(=O)C2CC(c3c(F)cccc3Cl)=NO2)c1C#N (configuration not stated) ?
HT1080NT lethal: 0%; TGFb SMAD3 inh: -28%; DT40 TDP1 no CPT: inconclusive; HT1080 IDH1KD tx: -16%; TDP1 cell CPT: 16µM*; HepG2 viability: -24%

What do the screens show for `CCCn1c(=O)c(C(=O)Nc2ccccc2C)c(O)c2ccccc21`?
HT1080NT lethal: 1%; TGFb SMAD3 inh: 15%; DT40 TDP1 no CPT: inconclusive; HT1080 IDH1KD tx: 25%; TDP1 cell CPT: inconclusive; HepG2 viability: 0%

Results for Cn1c2ccccc2c2cc(/C=N/NC(=O)c3cc(O)cc(O)c3)ccc21 ?
HT1080NT lethal: -15%; TGFb SMAD3 inh: inconclusive; DT40 TDP1 no CPT: inconclusive; HT1080 IDH1KD tx: -28%; TDP1 cell CPT: inconclusive; HepG2 viability: -21%

Results for CCc1nc2ccc(C(=O)N(C)CCCN(C)C)cn2c1N(C)C(=O)C1CCCCC1 ?
HT1080NT lethal: 26%; TGFb SMAD3 inh: -1%; DT40 TDP1 no CPT: -11%; HT1080 IDH1KD tx: 8%; TDP1 cell CPT: -7%; HepG2 viability: -54%

Results for COC(=O)C1=CN(c2cc(C)cc(C)c2)C=C(C(=O)OC)C1c1cccc(F)c1 ?
HT1080NT lethal: 1%; TGFb SMAD3 inh: -5%; DT40 TDP1 no CPT: 13µM*; HT1080 IDH1KD tx: 9%; TDP1 cell CPT: 18µM*; HepG2 viability: 7%

Results for O=C1CC(N2CCSCC2)C(=O)N1c1ccc(F)cc1 (configuration not stated) ?
HT1080NT lethal: 15%; TGFb SMAD3 inh: 5%; DT40 TDP1 no CPT: 0%; HT1080 IDH1KD tx: 11%; TDP1 cell CPT: 17%; HepG2 viability: 10%

How did c1ccc(N2CCN(c3ncnc4scc(-c5cccs5)c34)CC2)cc1 do in these assays?
HT1080NT lethal: 0%; TGFb SMAD3 inh: -12%; DT40 TDP1 no CPT: inconclusive; HT1080 IDH1KD tx: 9%; TDP1 cell CPT: inconclusive; HepG2 viability: -6%

Results for O=C(Nc1ccccc1)c1cccc(N2CCCC2=O)c1 ?
HT1080NT lethal: -1%; TGFb SMAD3 inh: -4%; DT40 TDP1 no CPT: -15%; HT1080 IDH1KD tx: -4%; TDP1 cell CPT: -19%; HepG2 viability: -54%

Results for COc1ccc(-c2nc(CSc3nncn4c3cc3sccc34)c(C)o2)cc1OC ?
TGFb SMAD3 inh: -1%; DT40 TDP1 no CPT: 2.6µM*; TDP1 cell CPT: 1.8µM*; HepG2 viability: -15%

Results for C=CCNC(=S)NNc1nc2c(c(=O)[nH]1)C1(CCCCC1)Cc1ccccc1-2 ?
HT1080NT lethal: -13%; TGFb SMAD3 inh: inconclusive; DT40 TDP1 no CPT: 7%; HT1080 IDH1KD tx: -30%; TDP1 cell CPT: inconclusive; HepG2 viability: -14%

What do the screens show for `O=C(O)c1cccc(NC2=C(Cl)C(=O)c3ccccc3C2=O)c1`?
HT1080NT lethal: inconclusive; TGFb SMAD3 inh: inconclusive; DT40 TDP1 no CPT: 13µM*; HT1080 IDH1KD tx: 16µM*; TDP1 cell CPT: 12µM*; HepG2 viability: -86%

How did CC(=O)Nc1ccc(S(=O)(=O)NCC(=O)OCC(=O)N2CCCc3ccccc32)cc1 do in these assays?
HT1080NT lethal: 5%; TGFb SMAD3 inh: 11%; DT40 TDP1 no CPT: 2%; HT1080 IDH1KD tx: 3%; TDP1 cell CPT: -1%; HepG2 viability: -1%

How did CCCCCCCCN1C(=O)[C@H](CC(=O)NCCCOCCCC)C[C@@]2(C(=O)OC)CCCCC=C12 do in these assays?
HT1080NT lethal: inconclusive; DT40 TDP1 no CPT: 18µM*; HT1080 IDH1KD tx: inconclusive; TDP1 cell CPT: 13µM*

How did N#Cc1ccc(CC(C(=O)O)N2Cc3ccccc3C2=O)cc1 (configuration not stated) do in these assays?
HT1080NT lethal: 2%; TGFb SMAD3 inh: -8%; DT40 TDP1 no CPT: -17%; HT1080 IDH1KD tx: 0%; TDP1 cell CPT: -7%; HepG2 viability: -30%

How did CC1=NN(C(=O)Cc2ccccc2)C(O)(c2ccccc2)C1 (configuration not stated) do in these assays?
HT1080NT lethal: 2%; TGFb SMAD3 inh: 20%; DT40 TDP1 no CPT: 4.1µM*; HT1080 IDH1KD tx: -4%; TDP1 cell CPT: 2.9µM*; HepG2 viability: -2%

What do the screens show for `CCc1cccc(C)c1NC(=O)c1cnn(-c2ccc(F)cc2)c1-n1cccc1`?
TGFb SMAD3 inh: -10%; HepG2 viability: -12%

What do the screens show for `COc1cc(CN2C(=O)C(C)ON=C2c2cccs2)cc(OC)c1` (configuration not stated)?
HT1080NT lethal: 6%; TGFb SMAD3 inh: -20%; DT40 TDP1 no CPT: inconclusive; HT1080 IDH1KD tx: -10%; TDP1 cell CPT: -26%; HepG2 viability: 3%

Results for Cc1cccc(NC(=O)CN2C(=O)c3cccc4cccc2c34)c1C ?
TGFb SMAD3 inh: -3%; DT40 TDP1 no CPT: -14%; TDP1 cell CPT: 0%; HepG2 viability: -2%
